Here are results for 30 compounds from PubChem BioAssay (NCATS).

Structures are written as SMILES. Activity calls are given as the source filed them. A call without a number means that no potency is given here. Calls follow the shape of the dose curve; as a rule, active = well fitted activation curve with a large enough effect; inconclusive = small, poorly fitted or top-dose-only effect; inactive = no such curve, though single readings can be large or run the other way.

For the assay, the target named is Cytochrome P450 3A4 (Homo sapiens) (UniProt P08684). Kind of assay: qHTS Assay for Activators of Cytochrome P450 3A4 (AID 885). Also: nearly all actives have a fitted effect of over 65% in size. To be noted: recombinant CYP3A4, Luciferin-PPXE luminescence, 60 min; series mostly up to 57.1 µM. The method, boiled down: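 CYP3A4 activity: Luciferin-PPXE O-dealkylation, 25uM substrate, 200mM KPO4, RT throughout. Read-out is luciferase luminescence; higher values reflect activation.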
Cytochrome P450 3A4 (Homo sapiens), sequence (P08684 whole entry, looked up): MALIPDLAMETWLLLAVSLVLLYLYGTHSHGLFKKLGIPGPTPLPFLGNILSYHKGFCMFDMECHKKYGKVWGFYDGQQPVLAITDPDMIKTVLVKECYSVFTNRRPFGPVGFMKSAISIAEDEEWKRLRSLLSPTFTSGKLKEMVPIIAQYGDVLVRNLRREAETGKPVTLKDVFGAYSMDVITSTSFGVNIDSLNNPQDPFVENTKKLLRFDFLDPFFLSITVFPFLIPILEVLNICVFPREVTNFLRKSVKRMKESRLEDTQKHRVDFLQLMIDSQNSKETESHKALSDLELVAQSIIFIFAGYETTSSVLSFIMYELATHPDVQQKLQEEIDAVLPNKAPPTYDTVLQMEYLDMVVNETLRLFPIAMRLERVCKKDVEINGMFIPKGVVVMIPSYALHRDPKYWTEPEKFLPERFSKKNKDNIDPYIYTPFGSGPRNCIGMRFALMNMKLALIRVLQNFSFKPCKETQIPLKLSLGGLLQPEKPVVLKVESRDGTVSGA
In the case of `Cn1c(N)c(C(=O)COC(=O)c2ccnc3ccccc23)c(=O)n(C)c1=O`, the Potency result was “inactive”.

Regarding `CCC1=C2CC[C@H]3C(=O)NC(=O)[C@H]3[C@H]2[C@@]2(C)C(=O)N(CC3CC3)C(=O)N2C1=O`, the Potency entry is “inactive”.

Consider `COC(=O)c1ccc(CN2[C@@H]3C[C@@H](O)CC[C@@H]3C[C@H]2C(=O)OC)cc1`, for which the Potency entry was “inactive”.

Turning to `COC(=O)[C@@H]1C[C@@]2(O)[C@H](O)[C@H](O)[C@H](O)C[C@H]2N1Cc1ccc(-c2ccccc2)cc1`, the Potency entry is “inactive”.

As to `COC(=O)c1cccc(C23CC4(C2)[C@H](CN(C)[C@@H]4c2ccccc2)C3c2ccc(Cl)nc2)c1` (stereo not given in full), the Potency result is “inactive”.

With `COc1ccc(COC(=O)N/N=C2/C[C@@H](O)[C@@H](O)[C@@H]3[C@@H]4C(=O)N([C@@H](C)c5ccccc5)C(=O)[C@H]4CC[C@H]23)cc1`, the activity change, positive = activation is -54.4% [at 11.4 µM] (inactive).

As to `COC(=O)[C@@H]1CC[C@H](C)[C@@H](c2ccc(C)cc2)N1C(=O)c1ccc(/C=N\O[C@@H](C)CN2CCCCc3nc(C)c(C)cc32)cc1`, the activity change, positive = activation was -36.1% [at 11.4 µM] (inactive).

For the compound `CCC1=C(OC(=O)N(CC)CC)N2C(=O)OC(=NCCOC)[C@]2(Cc2ccccc2)[C@H]2C1=CC[C@H]1C(=O)N(C)C(=O)[C@H]12`, the Potency entry is “inactive”.

Consider `C#CCCCO/N=C1/[C@H]2O[C@@H]2[C@@H](O)[C@H]2[C@H]1CCn1c(=O)n([C@@H](CC)c3ccccc3)c(=O)n12`, for which the activity change, positive = activation was -55.5% [at 11.4 µM] (inactive).

In the case of `c1ccc(C2[C@H]3CN(CC4CCCCC4)[C@H](c4ccccc4)C34CC2(c2ccccc2)C4)cc1` (stereo not given in full), the Potency entry is “inactive”.

In the case of `COC(=O)C/C=C\[C@@H](C)[C@@H](CO)NS(=O)(=O)c1ccc(C)cc1`, the activity change, positive = activation is -37.6% [at 11.4 µM] (inactive).

In the case of `Nc1cc(=O)[nH]c(=O)n1CC1CC1`, the Potency entry is “inactive”.

`C/C(CCN1CCCc2nc(C)c(C)cc21)=N\OC[C@@H](C)[C@H](OCc1ccccc1)C(C)C`: the activity change, positive = activation was -46.3% [at 11.4 µM] (inactive).

For `COC(=O)c1ccc(C23CC4(C2)[C@H](CN(C)[C@@H]4c2ccccc2)C3c2ccc(C(F)(F)F)cc2)cc1` (stereo not given in full), the Potency entry was “inactive”.

With `Cn1c(N)c(C(=O)COC(=O)c2cc(C(F)(F)F)nc3ccccc23)c(=O)n(Cc2ccccc2)c1=O`, the Potency result was “inactive”.

`CO[C@H]1COC(=O)[C@H](C)COC(=O)[C@@H](Cc2ccccc2)NC(=O)C/C=C\[C@H]1C`: the activity change, positive = activation was -39.6% [at 11.4 µM] (inactive).

On to `COC(=O)[C@@H]1C[C@H]2CC[C@H](O)C[C@H]2N1Cc1ccc(-c2ccccc2)cc1`, for which the Potency result is “inactive”.

Turning to `COc1ccc(COC(=O)N/N=C2/C[C@@H](O)[C@@H](O)[C@@H]3[C@@H]4C(=O)N([C@@H](C)c5ccccc5)C(=O)[C@H]4CC[C@@H]23)cc1`, the activity change, positive = activation is -39.8% [at 11.4 µM] (inactive).

Take `CO[C@H]1COC(=O)C/C=C\[C@H](C)[C@@H](OC)COC(=O)[C@H](C)COC(=O)C/C=C\[C@@H]1C`: the activity change, positive = activation is -33.7% [at 11.4 µM] (inactive).

In the case of `CC(C)=NO[C@@H](C)c1cc(-c2c(C)cc(C)cc2C)no1`, the activity change, positive = activation is -45% [at 11.4 µM] (inactive).

For `CO[C@@H]1COC(=O)[C@@H](CCSC)NC(=O)C/C=C\[C@@H](C)COC(=O)CCC[C@H]1C`, the activity change, positive = activation is -30.5% [at 11.4 µM] (inactive).

As for `Cn1c(N)c(C(=O)COC(=O)c2cc(C3CC3)nc3ccccc23)c(=O)n(Cc2ccccc2)c1=O`, the Potency result was “inactive”.

As to `COC(=O)[C@@H]1C[C@@H]2CC[C@@H](O)C[C@@H]2N1Cc1ccc(N2CCN(C)CC2)cc1`, the Potency entry was “inactive”.

For the compound `FC(F)(F)c1ccc(CN2C[C@@H]3C(c4ccc(C(F)(F)F)cc4)C4(c5cccnc5)CC3(C4)[C@H]2c2ccccc2)cc1` (stereo not given in full), the Potency entry was “inactive”.

Take `Clc1ccc(C2[C@H]3CN(Cc4ccc(-c5ccccc5)cc4)[C@H](c4ccccc4)C34CC2(c2cccnc2)C4)cn1` (stereo not given in full): the Potency entry is “inactive”.

For `CN1C[C@@H]2C(c3ccccc3)C3(c4ccc(C#N)cc4)CC2(C3)[C@H]1c1ccccc1` (stereo not given in full), the Potency entry was “inactive”.

`CCC1CN2CCc3cc(OC)c(OC)cc3C2CC1CC1NCCc2cc(OC)c(OC)cc21` (stereo not given): the Potency result was “inactive”.

`COC(=O)c1cccc(C23CC4(C2)[C@H](CN(Cc2ccc(-c5ccccc5)cc2)[C@@H]4c2ccccc2)C3c2ccc(C(F)(F)F)cc2)c1` (stereo not given in full): the Potency result was “inactive”.

As for `COC(=O)[C@@H]1C[C@H]2CC[C@H](O)C[C@H]2N1Cc1ccc(C(F)(F)F)cc1`, the Potency entry was “inactive”.

With `CCc1cc2c(nc1CC)CCN(CC/C(C)=N/OC[C@@H](O)COCc1ccco1)C2`, the activity change, positive = activation was -38.2% [at 11.4 µM] (inactive).
